Reference: PubChem BioAssay (NCI)
This is part of a sample that, as a whole, favours compounds with a hit. Of some 83,000 tested, about 20% had one in any assay.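 Activity criterion: percent growth below 10, measured after cells in 96-well plates were exposed to a single compound concentration for 48 hours.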 Activity calls are given as the source filed them.

How the values were obtained:
Assay in all cases: NCI-60 one-dose screen, 48 h (100 = growth as untreated, 0 = no growth, -100 = all killed)
Settings in all cases: 10 µM unless noted
[1] = tested on: NCI-H23 lung
[2] = tested on: NCI-H226 lung
[3] = tested on: NCI-H322M lung
[4] = tested on: HOP-62 NSCLC
[5] = tested on: NCI-H460 lung
[6] = tested on: HOP-92 NSCLC
[7] = tested on: NCI-H522 lung
[8] = tested on: A549/ATCC NSCLC
[9] = tested on: 786-0 renal
[10] = tested on: COLO 205 colon

Measured: growth

CCCCCCCCCCCCCCCCCCNC(=O)[C@H]1CSC(c2cccs2)N1 (stereo not given in full)
inactive: [1] 18.9% | [6] 46.3% | [7] 38.6% | [10] 80.6%
active: [2] -77.5% | [3] 0.224% | [4] -90.3% | [5] -78.4% | [8] 8.15% | [9] 3.69%

Nc1cccc(-c2nc3sccn3c2-c2ccnc(NCCCNS(=O)(=O)c3cccc4ccccc34)n2)c1
inactive: [1] 44.3% | [2] 29.8% | [3] 63.5% | [4] 64.3% | [5] 35.5% | [6] 92.4% | [7] 34.9% | [8] 39.2% | [9] 53.9% | [10] 24.1%

CN1C(=O)N(C)C2C1NN=c1s/c(=C\c3cccnc3)c(=O)n12 (stereo not given)
inactive: [1] 86% | [2] 89.3% | [3] 89.1% | [4] 82.1% | [5] 83.8% | [6] 78.9% | [7] 72.2% | [8] 84% | [9] 96.5% | [10] 87%

COc1ccc(-n2c(-c3ccccc3)c(-c3ccccc3)c3c(SCC(=O)N/N=C/c4ccc(Cl)cc4)ncnc32)cc1
inactive: [1] 68.2% | [2] 76.6% | [3] 97.2% | [4] 85.5% | [5] 102% | [6] 66.8% | [7] 83.5% | [8] 93.1% | [9] 92.5% | [10] 104%

COc1ccc(/C=C2\Oc3cc(OCCCN4CCCC4)ccc3C2=O)c(OC)c1
inactive: [1] 87.9% | [2] 96.4% | [3] 94.6% | [4] 101% | [5] 23.5% | [6] 83.8% | [7] 75% | [8] 80.5% | [9] 89.4% | [10] 92.8%

O=C([O][Sn]([O]C(=O)c1ccccn1)([c]1ccccc1)[c]1ccccc1)c1ccccn1
active: [7] -68.7%
inactive: [1] 55.2% | [2] 65.5% | [3] 123% | [4] 98.9% | [5] 107% | [6] 74.5% | [8] 103% | [9] 96.2% | [10] 77.4%

COc1ccc(C2CC(c3ccc(OC)cc3OC)=NN2c2ccc(S(N)(=O)=O)cc2)cc1 (stereo not given)
inactive: [1] 90.7% | [2] 101% | [3] 94.4% | [4] 119% | [5] 87.3% | [6] 77.7% | [7] 63.7% | [8] 59% | [9] 99.3% | [10] 112%

COc1ccc(-c2ccc(-c3ccc(C(=N)N)s3)s2)cc1Cl
active: [5] -36.5% | [7] 0.287% | [8] -69.8% | [10] -48.4%
inactive: [1] 45.4% | [2] 79.3% | [3] 96.8% | [4] 70.9% | [6] 16.5% | [9] 72.3%

O=C1NN(C(=O)c2ccc(Cl)cc2)C(c2ccccc2)=N/C1=C\c1ccc(F)cc1
inactive: [1] 84% | [2] 92.1% | [3] 89.7% | [4] 99.1% | [5] 94.6% | [6] 83.5% | [7] 96.5% | [8] 87.5% | [9] 76.5% | [10] 109%

O=C(c1ccccc1)c1c(/C=C/c2ccccc2)c2ccccc2[nH]c1=O
inactive: [1] 94.2% | [2] 89.9% | [3] 82.8% | [4] 87.1% | [5] 114% | [6] 73% | [7] 83.4% | [8] 93.5% | [9] 92.2% | [10] 110%

c1ccc(-c2nc(N3CCNCC3)c3nc(-c4ccccc4)oc3n2)cc1
inactive: [3] 82% | [6] 42%
active: [1] -56.6% | [2] -61.3% | [4] -78.2% | [5] -73.7% | [7] -82.1% | [8] -77.2% | [9] -98.7% | [10] -84%

Fc1ccc(-c2nc(-c3nc4ncccc4[nH]3)cc3c2[nH]c2ccccc23)cc1F
inactive: [1] 67.2% | [2] 88.5% | [3] 64.7% | [4] 78.6% | [5] 91.1% | [6] 70.2% | [7] 58.3% | [8] 59% | [9] 95.2% | [10] 96.9%

O=[N+]([O-])c1ccc(OCCCOc2ccccc2)cc1
inactive: [1] 102% | [2] 113% | [3] 101% | [4] 96.9% | [5] 108% | [6] 121% | [7] 86.3% | [8] 92.4% | [9] 98.7% | [10] 118%

COc1cccc(-c2nc3sccn3c2-c2ccnc(NCCCNS(=O)(=O)c3ccc(C(F)(F)F)cc3)c2)c1
inactive: [1] 70.4% | [2] 59.4% | [3] 79.4% | [4] 91.3% | [5] 52.4% | [6] 68.9% | [7] 68.4% | [8] 44.1% | [9] 58.6% | [10] 70.2%

O=C1/C(=C/c2ccc([N+](=O)[O-])cc2)CN(C(=O)CCN2CCC(=NO)CC2)C/C1=C\c1ccc([N+](=O)[O-])cc1
active: [1] 0.382% | [3] -18.7% | [4] -21.9% | [5] -46.3% | [6] -10.4% | [7] -76.8% | [9] -37.1% | [10] -65.3%
inactive: [2] 15.1% | [8] 21.3%

NC1=C(/C(N)=N/O)C(c2ccccc2)c2ccc3ccccc3c2O1 (stereo not given)
active: [2] 1.84% | [5] 1.37% | [7] 5.81% | [10] -5.32%
inactive: [1] 28.7% | [3] 40% | [4] 26.2% | [6] 29.8% | [8] 21.2% | [9] 29%

O=C(Nc1cccc(-n2cc(-c3ccncc3)c(-c3ccc(Cl)c(O)c3)n2)c1)Nc1ccc(Cl)c(Cl)c1
inactive: [1] 13.5% | [2] 24.7% | [3] 40.6% | [4] 34.4% | [9] 30.1% | [10] 30.2%
active: [5] 6.5% | [6] -20.2% | [7] -6.8% | [8] 4.51%

c1ccc(-c2nnc(-c3ccccn3)s2)nc1
inactive: [1] 79.6% | [2] 96.8% | [3] 117% | [4] 80.4% | [5] 102% | [6] 89.7% | [7] 96.1% | [8] 102% | [9] 78.9% | [10] 109%

COc1ccc(-c2ccc(C)n2-c2ccc(-c3nc4cc(Cl)ccc4s3)cc2)cc1
inactive: [1] 83.4% | [2] 78.7% | [3] 103% | [4] 102% | [5] 99.7% | [6] 133% | [7] 98.8% | [8] 95.5% | [9] 106% | [10] 95.9%

COc1ccc(/C=C(\C#N)c2cc(OC)c3c(c2)OCO3)cc1
active: [5] 5.33% | [7] -8.84% | [10] -41%
inactive: [1] 37.5% | [2] 26.7% | [3] 44% | [4] 35.8% | [6] 43.6% | [8] 15.4% | [9] 20%

Fc1ccc(CNCCNc2ncnc3c2cnn3-c2ccccc2)cc1
inactive: [1] 103% | [2] 102% | [3] 100% | [4] 90.4% | [5] 104% | [6] 61.8% | [7] 99.9% | [8] 91.7% | [9] 83.5% | [10] 89.6%
